Our source for the outcome and AC50 values is PubChem BioAssay (EPA / NIEHS).

The target of assay [1] is Bile acid receptor (Homo sapiens) (UniProt Q96RI1). In words: ATG_IR1_CIS: Attagene CIS-FACTORIAL HepG2 Assay for human Nuclear Receptor Subfamily 1 Group H Member 4 (NR1H4), IR1 submotif (AID 2282946). To be noted: IR1 reporter transcription, actives raise or lower the signal. In a few lines: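 HepG2 cells transiently transfected with multiplexed cis-element reporter units read endogenous transcription factor activity. After 24 h compound exposure, reporter mRNA was quantified by RT-PCR, fluorescent labelling, HpaI digestion and capillary electrophoresis; bidirectional fitting versus DMSO baseline.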

Assay [2] is described as follows: ATG_GRE_CIS: Attagene CIS-FACTORIAL HepG2 Assay for human Glucocorticoid Response Elements (GRE) (AID 2282947). To be noted: HepG2 GRE cis-reporter, Attagene multiplex mRNA; actives raise or lower the signal. The procedure, abridged:
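Reporter transcripts read by RT-PCR with capillary electrophoresis fluorescence after a 24 h chemical exposure of HepG2 cells transiently transfected with multiple cis-element reporter units. Gain or loss fitted against DMSO.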

Assay [3] is described as follows: ATG_ISRE_CIS: Attagene CIS-FACTORIAL HepG2 Assay for human Interferon Regulatory Factor 1 (IRF1) binding to an Interferon-Stimulated Response Element (ISRE) (AID 2282948). To be noted: HepG2 ISRE cis-reporter (Attagene), mRNA transcription readout; actives raise or lower the signal. The procedure, abridged: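 Multiplexed mRNA reporter readout in human liver HepG2 cells: cis-element-driven reporters transfected, compound added for 24 h, transcripts amplified, fluorescently labelled and sized by capillary electrophoresis; curve fitting bidirectional against DMSO.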

Assay [4] is described as follows: ATG_M_32_CIS: Attagene CIS-FACTORIAL HepG2 Assay for M32 Transcription Factor (Internal Marker) (AID 2282949).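 Note: background control marker of the multiplexed CIS panel rather than a real target.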 The note with it: HepG2 Attagene cis-factorial M32 reporter, mRNA; actives raise or lower the signal. The procedure, abridged: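 HepG2 human liver cells transiently transfected with cis-promoter-driven multiple reporter transcription units, dosed 24 h. Reporter mRNA quantified by RT-PCR, FAM-labelled primer extension, HpaI digest and capillary electrophoresis; bidirectional fit versus DMSO baseline.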

Assay [5] can be described thus: ATG_M_06_CIS: Attagene CIS-FACTORIAL HepG2 Assay for M06 Transcription Factor (Internal Marker) (AID 2282950). To be noted: HepG2 Attagene CIS-FACTORIAL M06 internal marker reporter; actives raise or lower the signal. In a few lines: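 One of many multiplexed endpoints: HepG2 reporter mRNA after 24 h dosing, detected by RT-PCR and capillary electrophoresis fluorescence; gain or loss of signal analysed against DMSO.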

For assay [6], the target named is Hypoxia-inducible factor 1-alpha (Homo sapiens) (UniProt Q16665). In words: ATG_HIF1a_CIS: Attagene CIS-FACTORIAL HepG2 Assay for human Hypoxia Inducible Factor 1 (HIF1A) (AID 2282951). The note with it: HepG2 Attagene cis-factorial HIF1a reporter transcription; actives raise or lower the signal. In a few lines: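 Cis-element reporter constructs were transiently transfected into HepG2 cells, which were treated for 24 h; reporter RNA was reverse-transcribed, amplified, labelled and resolved by capillary electrophoresis.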

Assay [7] deals with Hepatocyte nuclear factor 6 (Homo sapiens) (UniProt Q9UBC0). In words: ATG_HNF6_CIS: Attagene CIS-FACTORIAL HepG2 Assay for human Hepatocyte Nuclear Factor 6 (HNF6) (AID 2282952). To be noted: HepG2 Attagene cis-factorial HNF6 reporter transcription; actives raise or lower the signal. The procedure, abridged: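 Endogenous factor activity read in transiently transfected HepG2 via promoter-regulated reporter transcripts. RNA harvested 24 h post-dosing, reverse-transcribed, PCR-amplified, FAM-labelled, HpaI-digested and resolved by capillary electrophoresis; fitted in both directions against DMSO.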

In assay [8] the target is Heat shock factor protein 1 (Homo sapiens) (UniProt Q00613). In words: ATG_HSE_CIS: Attagene CIS-FACTORIAL HepG2 Assay for human Heat Shock Transcription Factor 1 (HSE) (AID 2282953). The note with it: HepG2 HSE cis-reporter, Attagene RNA transcription; actives raise or lower the signal. The procedure, abridged: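 Using HepG2 with transfected cis-driven reporter constructs, compound effects on endogenous factor activity are scored as reporter mRNA change at 24 h. Detection: RT-PCR, HpaI digestion, capillary electrophoresis; bidirectional fitting to DMSO.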

Assay [9] can be described thus: ATG_MRE_CIS: Attagene CIS-FACTORIAL HepG2 Assay for human Metal Responsive Element (MRE) (AID 2282954). To be noted: HepG2 MRE cis-reporter transcription, Attagene multiplex; actives raise or lower the signal. In a few lines:
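Endogenous MRE-dependent transcription read as reporter mRNA in transiently transfected human HepG2 cells at 24 h. RNA reverse-transcribed, PCR-amplified, labelled and resolved by capillary electrophoresis; gain or loss relative to DMSO.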

The nature of assay [10]: ATG_PBREM_CIS: Attagene CIS-FACTORIAL HepG2 Assay for human Phenobarbital-responsive Enhancer Module (PBREM) (AID 2282955). To be noted: HepG2 PBREM cis-reporter, Attagene multiplexed transcription; actives raise or lower the signal. In a few lines: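 Multiplexed cis-reporter readout in human hepatoma HepG2 cells; PBREM-regulated transcript quantified after 24 h exposure by fluorescent RT-PCR fragment analysis. Signal changes up or down fitted relative to DMSO.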

The target in assay [11] is Paired box protein Pax-6 (Homo sapiens) (UniProt P26367). In words: ATG_Pax6_CIS: Attagene CIS-FACTORIAL HepG2 Assay for human Paired Box 6 (PAX6) (AID 2282956). To be noted: HepG2 CIS-FACTORIAL PAX6 reporter transcription, RNA readout; actives raise or lower the signal. In a few lines:
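Fluorescent RT-PCR products separated by capillary electrophoresis report PAX6-linked promoter mRNA in HepG2 cells 24 h post-dose. Curves fitted bidirectionally, DMSO as negative control.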

Assay [12] is described as follows: ATG_PXRE_CIS: Attagene CIS-FACTORIAL HepG2 Assay for human Pregnane X Receptor Element (PXRE) (AID 2282957). The note with it: HepG2 Attagene CIS-FACTORIAL PXRE reporter, mRNA; actives raise or lower the signal. The procedure, abridged:
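Reporter transcripts under endogenous PXR-responsive cis-regulation quantified from total RNA of transfected HepG2 cells 24 h post-dosing, via RT-PCR with fluorescent primer extension and capillary electrophoresis. Gain or loss of signal fitted against DMSO baseline.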

Assay [13] in a line: ATG_PPRE_CIS: Attagene CIS-FACTORIAL HepG2 Assay for human Peroxisome Proliferator-activated Response Element (PPRE) (AID 2282958). The note with it: HepG2 PPRE cis-element reporter, Attagene transcription factor profiling; actives raise or lower the signal. In a few lines: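 DMSO served as negative control and baseline for bidirectional curve fitting. Signal came from PPRE-regulated reporter mRNA in HepG2 cells, measured 24 h post-dosing by RT-PCR, 6-FAM primer extension and capillary electrophoresis.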

Assay [14] in a line: ATG_RORE_CIS: Attagene CIS-FACTORIAL HepG2 Assay for human RAR-related Orphan Receptor Element (RORE) (AID 2282959). The note with it: HepG2 Attagene cis-factorial RORE reporter, mRNA; actives raise or lower the signal. In a few lines:
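Transfect HepG2 with MRTUs; treat 24 h; extract RNA; RT with oligo(dT); PCR with reporter-specific primers; 6-FAM primer extension; HpaI digest 2 h at 37 C; capillary electrophoresis. Fit vs DMSO, bidirectional.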

A short description of assay [15]: ATG_Sox_CIS: Attagene CIS-FACTORIAL HepG2 Assay for human SRY-box transcription factor (SOX) (AID 2282960). The note with it: HepG2 Attagene cis-factorial SOX reporter, mRNA; actives raise or lower the signal. The procedure, abridged:
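Fluorescence-labelled cDNA fragments from reporter transcripts, sized by CE, give the signal. Cells: HepG2, transiently transfected with cis-regulated reporter units. Exposure 24 h; DMSO negative control; bidirectional curve fitting.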

The target in assay [16] is Transcription factor Sp1 (Homo sapiens) (UniProt P08047). In words: ATG_Sp1_CIS: Attagene CIS-FACTORIAL HepG2 Assay for human Specificity Protein 1 (Sp1) (AID 2282961). To be noted: HepG2 Sp1 cis-reporter transcription, actives raise or lower the signal. In a few lines:
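Chemicals are dosed onto HepG2 cells transfected with multiple cis-promoter reporter constructs, and after 24 h reporter RNA is reverse-transcribed, PCR-amplified and resolved by capillary electrophoresis for fluorescence quantitation; activity is scored up or down against DMSO.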

A short description of assay [17]: ATG_SREBP_CIS: Attagene CIS-FACTORIAL HepG2 Assay for human Sterol Regulatory Element Binding (SREBP) (AID 2282962). To be noted: HepG2 Attagene cis-factorial SREBP reporter, mRNA; actives raise or lower the signal. In a few lines: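 Endogenous factor activity is measured in HepG2 through multiplexed reporter units under cis-element control. Following a 24 h incubation, reporter transcripts are reverse-transcribed, PCR-amplified and sized by capillary electrophoresis; activity is fitted in both directions relative to DMSO.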

In assay [18] the target is Signal transducer and activator of transcription 3 (Homo sapiens) (UniProt P40763). In words: ATG_STAT3_CIS: Attagene CIS-FACTORIAL HepG2 Assay for human Signal Transducer and Activator of Transcription 3 (STAT3) (AID 2282963). To be noted: HepG2, Attagene cis-factorial STAT3 reporter transcription; actives raise or lower the signal. In a few lines:
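Readout is reporter transcript quantified by RT-PCR and capillary electrophoresis, with 6-FAM primer extension and HpaI digestion. Total RNA is taken 24 h after dosing transiently transfected HepG2 carrying cis-regulated reporter units. Bidirectional fit against DMSO.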

Assay [19] is described as follows: ATG_TA_CIS: Attagene CIS-FACTORIAL HepG2 Assay for human TA Basal Promoter (AID 2282964). To be noted: HepG2 Attagene CIS-factorial TA basal promoter reporter; actives raise or lower the signal. The procedure, abridged: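 Transient MRTU transfection of HepG2 preceded 24 h compound exposure. Reporter mRNA levels were then read by RT-PCR with capillary electrophoresis, and this background-control endpoint was fitted bidirectionally to DMSO.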

The nature of assay [20]: ATG_TCF_b_cat_CIS: Attagene CIS-FACTORIAL HepG2 Assay for human T-Cell-Factor with beta-catenin (TCF/b-cat) (AID 2282965). To be noted: HepG2 TCF/beta-catenin cis-reporter transcription, actives raise or lower the signal. The procedure, abridged:
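Endogenous transcription factor activity is captured through cis-promoter reporter constructs transiently introduced into human HepG2 liver cells. Induced reporter mRNA is measured after 24 h and fitted bidirectionally relative to DMSO.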

Active and inactive are the calls of the source. Rule for the calls: active = hit-call score of the fitted dose curve at least 0.9, where 1 is the maximum; inactive = score below 0.9.

One may read the AC50 as the midpoint of the concentration-response curve, whichever way the signal moves.

Sequence of Hypoxia-inducible factor 1-alpha (Homo sapiens) (Q16665 whole entry, looked up): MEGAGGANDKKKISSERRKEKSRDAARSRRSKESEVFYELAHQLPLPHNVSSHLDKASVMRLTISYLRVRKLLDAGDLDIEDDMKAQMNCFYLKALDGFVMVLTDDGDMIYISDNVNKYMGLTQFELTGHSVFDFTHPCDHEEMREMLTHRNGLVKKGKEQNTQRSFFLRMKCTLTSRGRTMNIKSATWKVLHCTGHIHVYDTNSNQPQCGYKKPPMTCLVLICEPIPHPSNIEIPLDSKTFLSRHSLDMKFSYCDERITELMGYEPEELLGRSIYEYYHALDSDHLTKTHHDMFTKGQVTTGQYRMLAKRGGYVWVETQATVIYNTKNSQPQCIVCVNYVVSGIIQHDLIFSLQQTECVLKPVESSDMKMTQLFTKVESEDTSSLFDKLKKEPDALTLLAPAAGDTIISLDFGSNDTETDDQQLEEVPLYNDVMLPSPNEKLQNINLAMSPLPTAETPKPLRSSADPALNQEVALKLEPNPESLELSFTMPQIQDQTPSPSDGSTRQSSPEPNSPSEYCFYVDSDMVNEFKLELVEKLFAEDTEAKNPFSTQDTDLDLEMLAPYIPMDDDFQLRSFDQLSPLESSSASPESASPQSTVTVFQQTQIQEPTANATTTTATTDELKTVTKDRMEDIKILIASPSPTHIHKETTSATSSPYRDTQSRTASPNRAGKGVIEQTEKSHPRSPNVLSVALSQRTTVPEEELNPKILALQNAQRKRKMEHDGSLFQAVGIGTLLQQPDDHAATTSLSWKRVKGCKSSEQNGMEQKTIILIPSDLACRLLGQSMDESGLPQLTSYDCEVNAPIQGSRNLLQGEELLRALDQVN
Sequence of Bile acid receptor (Homo sapiens) (Q96RI1 whole entry, looked up): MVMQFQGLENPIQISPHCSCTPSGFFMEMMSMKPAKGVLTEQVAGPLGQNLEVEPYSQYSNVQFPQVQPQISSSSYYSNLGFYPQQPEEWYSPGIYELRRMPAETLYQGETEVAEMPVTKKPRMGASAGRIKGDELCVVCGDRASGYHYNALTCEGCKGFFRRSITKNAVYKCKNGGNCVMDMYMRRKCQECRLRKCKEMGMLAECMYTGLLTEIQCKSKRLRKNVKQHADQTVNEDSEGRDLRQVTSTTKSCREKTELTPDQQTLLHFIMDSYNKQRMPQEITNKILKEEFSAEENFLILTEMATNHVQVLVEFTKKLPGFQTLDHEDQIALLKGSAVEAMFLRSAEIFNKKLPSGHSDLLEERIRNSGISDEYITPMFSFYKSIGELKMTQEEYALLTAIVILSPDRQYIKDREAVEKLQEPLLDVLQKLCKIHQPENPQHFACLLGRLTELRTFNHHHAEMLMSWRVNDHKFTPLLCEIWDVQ
Sequence of Hepatocyte nuclear factor 6 (Homo sapiens) (Q9UBC0 whole entry, looked up): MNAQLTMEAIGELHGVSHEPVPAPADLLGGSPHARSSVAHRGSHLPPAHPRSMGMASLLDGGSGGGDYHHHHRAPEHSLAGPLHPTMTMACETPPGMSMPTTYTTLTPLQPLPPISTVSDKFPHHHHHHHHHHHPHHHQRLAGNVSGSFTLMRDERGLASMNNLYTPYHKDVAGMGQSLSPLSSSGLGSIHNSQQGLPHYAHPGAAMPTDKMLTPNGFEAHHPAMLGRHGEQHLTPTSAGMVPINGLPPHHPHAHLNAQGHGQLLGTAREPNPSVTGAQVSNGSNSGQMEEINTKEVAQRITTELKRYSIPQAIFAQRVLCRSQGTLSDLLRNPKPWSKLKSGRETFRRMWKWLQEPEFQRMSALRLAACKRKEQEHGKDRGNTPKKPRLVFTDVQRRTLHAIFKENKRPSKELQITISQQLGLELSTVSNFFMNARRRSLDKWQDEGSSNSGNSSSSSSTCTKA
Sequence of Paired box protein Pax-6 (Homo sapiens) (P26367 whole entry, looked up): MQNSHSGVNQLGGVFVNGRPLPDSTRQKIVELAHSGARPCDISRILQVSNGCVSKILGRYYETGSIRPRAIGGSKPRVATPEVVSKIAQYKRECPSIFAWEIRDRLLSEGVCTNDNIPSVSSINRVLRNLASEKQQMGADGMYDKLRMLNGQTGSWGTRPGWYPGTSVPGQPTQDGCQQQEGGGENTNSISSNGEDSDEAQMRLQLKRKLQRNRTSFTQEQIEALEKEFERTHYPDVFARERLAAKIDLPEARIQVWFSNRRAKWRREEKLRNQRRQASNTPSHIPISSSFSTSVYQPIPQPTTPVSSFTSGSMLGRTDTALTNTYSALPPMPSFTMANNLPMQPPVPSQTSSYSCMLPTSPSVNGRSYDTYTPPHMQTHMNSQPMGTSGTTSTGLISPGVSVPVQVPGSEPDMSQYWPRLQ
Sequence of Transcription factor Sp1 (Homo sapiens) (P08047 whole entry, looked up): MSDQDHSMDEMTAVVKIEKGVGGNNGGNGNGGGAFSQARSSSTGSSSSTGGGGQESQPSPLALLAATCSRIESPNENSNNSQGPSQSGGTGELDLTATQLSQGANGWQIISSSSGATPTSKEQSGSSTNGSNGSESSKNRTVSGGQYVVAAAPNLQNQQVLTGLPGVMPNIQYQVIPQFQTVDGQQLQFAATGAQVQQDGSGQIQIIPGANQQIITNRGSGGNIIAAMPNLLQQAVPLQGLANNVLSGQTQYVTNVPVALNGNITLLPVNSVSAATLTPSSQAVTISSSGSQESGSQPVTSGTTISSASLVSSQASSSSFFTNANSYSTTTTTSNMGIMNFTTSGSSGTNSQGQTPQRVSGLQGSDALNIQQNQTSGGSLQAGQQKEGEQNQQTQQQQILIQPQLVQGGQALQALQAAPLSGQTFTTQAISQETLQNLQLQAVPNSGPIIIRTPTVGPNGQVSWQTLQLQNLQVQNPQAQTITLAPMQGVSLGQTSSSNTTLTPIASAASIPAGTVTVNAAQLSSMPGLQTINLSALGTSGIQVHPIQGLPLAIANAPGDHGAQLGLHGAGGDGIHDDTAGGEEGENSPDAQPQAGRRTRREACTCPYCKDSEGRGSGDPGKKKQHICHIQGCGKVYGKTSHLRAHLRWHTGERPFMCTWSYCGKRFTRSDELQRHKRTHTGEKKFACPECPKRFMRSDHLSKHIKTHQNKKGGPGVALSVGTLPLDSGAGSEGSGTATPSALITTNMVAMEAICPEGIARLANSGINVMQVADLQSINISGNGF
Sequence of Heat shock factor protein 1 (Homo sapiens) (Q00613 whole entry, looked up): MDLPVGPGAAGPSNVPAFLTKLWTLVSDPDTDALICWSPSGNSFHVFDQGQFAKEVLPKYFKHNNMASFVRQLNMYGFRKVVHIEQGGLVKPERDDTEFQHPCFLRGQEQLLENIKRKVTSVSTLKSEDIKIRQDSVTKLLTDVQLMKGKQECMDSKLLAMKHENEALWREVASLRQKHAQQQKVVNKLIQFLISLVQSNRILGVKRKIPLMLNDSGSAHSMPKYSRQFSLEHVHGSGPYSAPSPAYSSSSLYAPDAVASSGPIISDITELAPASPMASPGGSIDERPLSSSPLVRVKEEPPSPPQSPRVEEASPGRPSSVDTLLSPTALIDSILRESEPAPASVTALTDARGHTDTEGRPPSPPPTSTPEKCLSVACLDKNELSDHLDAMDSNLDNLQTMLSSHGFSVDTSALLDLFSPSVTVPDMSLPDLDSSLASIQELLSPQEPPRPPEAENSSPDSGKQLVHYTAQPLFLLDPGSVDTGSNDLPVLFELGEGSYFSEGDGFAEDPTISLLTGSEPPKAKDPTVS
Sequence of Signal transducer and activator of transcription 3 (Homo sapiens) (P40763 whole entry, looked up): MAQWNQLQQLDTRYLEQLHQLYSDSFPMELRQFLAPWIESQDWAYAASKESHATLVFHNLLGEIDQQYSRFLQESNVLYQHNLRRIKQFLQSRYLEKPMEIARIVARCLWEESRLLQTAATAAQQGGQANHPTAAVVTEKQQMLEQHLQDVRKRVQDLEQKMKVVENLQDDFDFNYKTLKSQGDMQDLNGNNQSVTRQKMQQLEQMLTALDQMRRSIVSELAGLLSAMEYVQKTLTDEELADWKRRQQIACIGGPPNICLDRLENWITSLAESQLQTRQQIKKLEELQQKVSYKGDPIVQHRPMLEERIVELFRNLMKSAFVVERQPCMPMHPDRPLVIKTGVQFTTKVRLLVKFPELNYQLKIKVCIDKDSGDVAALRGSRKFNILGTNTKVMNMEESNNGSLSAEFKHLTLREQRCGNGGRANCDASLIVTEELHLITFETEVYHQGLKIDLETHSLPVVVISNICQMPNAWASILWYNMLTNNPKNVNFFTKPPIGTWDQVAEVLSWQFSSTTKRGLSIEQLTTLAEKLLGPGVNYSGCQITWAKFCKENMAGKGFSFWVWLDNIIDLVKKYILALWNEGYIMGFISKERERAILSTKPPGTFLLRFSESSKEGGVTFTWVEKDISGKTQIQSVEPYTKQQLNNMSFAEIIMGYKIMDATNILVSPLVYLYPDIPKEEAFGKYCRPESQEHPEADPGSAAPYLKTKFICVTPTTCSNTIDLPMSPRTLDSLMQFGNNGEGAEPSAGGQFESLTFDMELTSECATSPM

For the compound `CCCCCCCCCCCCS(=O)(=O)Cl`, the compound was classed as inactive in [1], in [2], in assay [3], in assay [4], in [5] and in [6]. The compound was classed as inactive in [7], in [8], in assay [9], in assay [10], in [11] and in [12]. Further, the outcome in assay [13], in [14], in assay [15], in assay [16], in assay [17] and in assay [18] was inactive. For the same compound, the call in [19] and in assay [20] was inactive.
Regarding `CCc1cc(Cc2cc(CC)cc(C(C)(C)C)c2O)c(O)c(C(C)(C)C)c1`, the compound was called inactive in [1], in assay [2], in assay [4], in assay [5], in assay [7] and in [10]. In addition, the compound was classed as inactive in [15], in [17] and in [20]. Also, the AC50 in assay [3] was 17.4 µM (active); in assay [6], 16.7 µM (active); in assay [9], 18.1 µM (active); in assay [11], 16.6 µM (active); in [12], 0.0355 µM (active); in [13], 11.1 µM (active). Also, the AC50 was 18.1 µM (active) in [14], 11.1 µM (active) in [16] and 11.1 µM (active) in assay [19].
In the case of `CS(=O)(=O)c1ccc(C2=C(c3ccccc3)C(=O)OC2)cc1`, the compound was called inactive in assay [1], in assay [2], in assay [3], in assay [4], in [5] and in [6]. For the same compound, the result in assay [7], in assay [8], in [9], in [10], in assay [11] and in assay [14] was inactive. The result in assay [15], in assay [16], in assay [17], in assay [18], in assay [19] and in assay [20] was inactive. In assay [12], the AC50 is 20.1 µM (active).
In the case of `CC1CC(O)CC(C)(C)C1` (stereo not drawn), the compound was classed as inactive in [1], in assay [2], in assay [3], in [4], in [5] and in assay [6]. Further, the result in [7], in assay [9], in assay [10], in assay [11], in assay [12] and in assay [13] was inactive. The compound was called inactive in assay [14], in [16], in [17] and in assay [20].
